Rtt109 Vps75 = inhibitors of Candida albicans Rtt109/Vps75 histone acetyltransferase; purified Rtt109/Vps75, ThioGlo CoA-SH fluorescence, 4 h; 330,000 compounds, 0.16% hits; Q5AAJ8; AID 540336; inhibition, % at 34.9 µM;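 active = inhibition of at least 50% in every replicate; inconclusive = best replicate reaches 50% inhibition but some replicates fall short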
ALR H2O2 inh = human ALR oxidase inhibition via reduced H2O2 | 290,000 compounds, 3.8% hits | inhibition, % (test concentration not listed) | P55789 | purified ALR, DTT oxidation, H2O2 HRP-luminol luminescence | AID 485317;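 active = mean replicate inhibition above about 79%, with every replicate also reaching it, limit read from the data; inconclusive = only one of the two criteria met; inactive = mean below limit and not every replicate reaching it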
HDAC3 inh = blocks human histone deacetylase 3; O15379; recombinant HDAC3, fluorogenic peptide/trypsin coupled, fluorescence; inhibition, % at 8.3 µM; 320,000 compounds, 0.15% hits; in the data active = inhibition above about 26%, passing the limit was not always enough; inconclusive = no clear call, values can overlap the other calls
Target sequence (O15379 whole entry, looked up): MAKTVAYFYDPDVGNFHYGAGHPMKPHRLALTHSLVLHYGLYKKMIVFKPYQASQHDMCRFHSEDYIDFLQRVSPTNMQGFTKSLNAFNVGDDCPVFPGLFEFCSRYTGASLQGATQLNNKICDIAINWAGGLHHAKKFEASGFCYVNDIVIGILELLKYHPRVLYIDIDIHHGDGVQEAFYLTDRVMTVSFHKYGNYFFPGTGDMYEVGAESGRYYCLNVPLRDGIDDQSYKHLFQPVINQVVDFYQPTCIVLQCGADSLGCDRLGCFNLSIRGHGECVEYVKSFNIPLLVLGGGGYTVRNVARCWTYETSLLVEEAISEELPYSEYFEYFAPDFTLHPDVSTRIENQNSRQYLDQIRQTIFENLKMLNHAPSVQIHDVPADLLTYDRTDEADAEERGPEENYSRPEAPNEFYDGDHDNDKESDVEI
Efflux pump mplx = blocks antifungal efflux pumps in multiplex yeast assay. S. cerevisiae Candida pump triplex, Nile Red efflux. inhibition, % at 10 µM. 330,000 compounds, 0.44% hits;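 active = plate passing quality check with inhibition over a set limit, or well fluorescence over plate mean plus 4 SD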;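 also: Nile Red retained in pooled yeast measured as flow cytometry median fluorescence; 0% = buffer negative control and 100% = Enniatin B positive control; higher means more Nile Red kept so more efflux inhibition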
Rce1 inh = yeast Ras-converting enzyme inhibition; calls only; yeast membranes, quenched prenylated peptide cleavage fluorescence; 290,000 compounds, 0.27% hits; Q03530;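 active = fall in fluorescence gain of 50% or more versus controls, with final raw signal at or below 3038400; inconclusive = same 50% fall but final raw signal above 3038400; inactive = fall in fluorescence gain under 50%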;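 also: plate controls were neutral control wells for no effect and wells lacking membranes for full effect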
GRK2 aptamer HTS = human GRK2 inhibition via aptamer displacement | bead flow cytometry, FAM-aptamer displacement from GRK2 | inhibition of aptamer binding, % at 10 µM | 330,000 compounds, 0.59% hits | AID 488847;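 active = inhibition of aptamer binding above 40%, roughly 3 SD of noise, on plates passing a quality check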;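 also: median bead fluorescence of bound FAM aptamer so fluorescent compounds give negative values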
The depositor's hits bear a star. Hits are enriched below; roughly 4.5% of the tested compounds scored in any of these assays.

`CN(CC(=O)NCc1ccco1)CC(=O)Nc1cc(S(C)(=O)=O)ccc1Cl` gave Rtt109 Vps75 3.
C1=C(c2ccccc2)Nc2ncnn2C1c1ccccc1 (stereo not drawn) was read as Rtt109 Vps75 -391, HDAC3 inh 20, Efflux pump mplx 0, Rce1 inh inactive and GRK2 aptamer HTS 0.
Screening COc1ccc(N/N=C(/C#N)S(=O)(=O)C(C)(C)C)cc1 returned Rtt109 Vps75 2, ALR H2O2 inh 98*, HDAC3 inh 0, Efflux pump mplx 0, Rce1 inh inactive and GRK2 aptamer HTS 2.
COc1ccc2c(C)cc(SCC(=O)NC3CCCC3)nc2c1 was read as Rtt109 Vps75 -1, HDAC3 inh 2, Efflux pump mplx 0 and GRK2 aptamer HTS 0.
`COc1ccc(NC(=O)CSCC(=O)NCc2ccco2)cc1` gave Rtt109 Vps75 1, ALR H2O2 inh 55, HDAC3 inh 0, Efflux pump mplx 0, Rce1 inh inactive and GRK2 aptamer HTS 1.
`CCN(C(=O)CSc1nc(-c2ccccc2)c(-c2ccccc2)[nH]1)C1CCS(=O)(=O)C1` (stereo not drawn) gave Rtt109 Vps75 2, ALR H2O2 inh 99*, HDAC3 inh -7, Efflux pump mplx 0, Rce1 inh inactive and GRK2 aptamer HTS 0.
Screening COc1ccccc1N1CCN(/N=C\c2sccc2C)CC1 returned Rtt109 Vps75 0, ALR H2O2 inh 95*, HDAC3 inh -2, Efflux pump mplx 0, Rce1 inh inactive and GRK2 aptamer HTS 1.
For CC1(c2ccccc2)NC(=O)N(NC(=O)COC(=O)c2cc(Br)ccc2O)C1=O (stereo not drawn) the results were Rtt109 Vps75 10, ALR H2O2 inh 1, HDAC3 inh -11, Efflux pump mplx 0, Rce1 inh inactive and GRK2 aptamer HTS 3.
Screening COc1cc(Nc2ccc(C(=O)O)cc2[N+](=O)[O-])cc(OC)c1 returned ALR H2O2 inh -23, HDAC3 inh 2, Efflux pump mplx 0, Rce1 inh inactive and GRK2 aptamer HTS 2.
`COc1ccccc1NS(=O)(=O)c1cccc(C(=O)N/N=C/c2c(CO)cnc(C)c2O)c1` gave Rtt109 Vps75 -12, ALR H2O2 inh 25, HDAC3 inh 2, Efflux pump mplx 0 and GRK2 aptamer HTS 0.
Screening COc1cc(CN2CCN(CC#Cc3ccccc3)CC2CCO)cc(OC)c1 (stereo not drawn) returned Rtt109 Vps75 5, ALR H2O2 inh 0, HDAC3 inh 1, Efflux pump mplx 0, Rce1 inh inactive and GRK2 aptamer HTS 4.
Screening O=C(CSc1nc(=O)n2cc(Cl)ccc2n1)Nc1ccc2c(c1)OCCO2 returned Rtt109 Vps75 1, ALR H2O2 inh 99*, HDAC3 inh -6, Efflux pump mplx 0, Rce1 inh inactive and GRK2 aptamer HTS 0.
For CCN(CC)C(=O)[C@H]1CC(CC(=O)NCCCOC)C(=O)N2CCc3c([nH]c4ccccc34)[C@]12C (stereo partly drawn) the results were Rtt109 Vps75 3, HDAC3 inh -1, Efflux pump mplx 0 and GRK2 aptamer HTS 9.
For NCCCCCc1nnc(SCC(=O)Nc2cccc(Cl)c2)o1 the results were Rtt109 Vps75 13, ALR H2O2 inh 92*, HDAC3 inh -12, Efflux pump mplx 0, Rce1 inh inactive and GRK2 aptamer HTS 0.
For COc1cccc(NC(=O)CN(C)C(=O)CSc2nc(C)cc(C)n2)c1 the results were Rtt109 Vps75 -4, ALR H2O2 inh 2, HDAC3 inh 2, Efflux pump mplx 0 and GRK2 aptamer HTS 1.
Screening Cc1cc(C(=O)N2CCCC(Nc3ccc(C(C)C)cc3)C2)nn1C (stereo not drawn) returned Rtt109 Vps75 -1, ALR H2O2 inh 99*, HDAC3 inh 6, Efflux pump mplx 0, Rce1 inh inactive and GRK2 aptamer HTS 0.
Screening COc1ccccc1N1CCN(C(c2cccs2)C(C)NC(=O)c2cccnc2)CC1 (stereo not drawn) returned Rtt109 Vps75 -2, ALR H2O2 inh 98*, Efflux pump mplx 0, Rce1 inh inactive and GRK2 aptamer HTS 0.
`COc1ccccc1C1Nc2ccccc2NC2=C1C(=O)CC(C)(C)C2` (stereo not drawn) gave Rtt109 Vps75 0, ALR H2O2 inh 99*, HDAC3 inh 8, Efflux pump mplx 0, Rce1 inh inactive and GRK2 aptamer HTS 0.
c1coc(-c2ccnc3ncnn23)c1 was read as Rtt109 Vps75 -4, ALR H2O2 inh 0, HDAC3 inh -18, Efflux pump mplx 0, Rce1 inh active and GRK2 aptamer HTS 0.

Bioassay records (PubChem BioAssay)
